Results on one compound are retold here after PubChem BioAssay (NCATS).

Molecules are shown by their SMILES. Results filed as inconclusive are left out. The source made the active and inactive calls. Calls come from the whole dose curve; as a rule, active = well fitted curve in the direction sought with a large enough effect; inconclusive = small, poorly fitted or top-dose-only effect, or another doubt; inactive = no such curve, though single readings can be large; an effect the other way counts as inactive or inconclusive.

Assay [1] in a line: ZIKV-mCherry secondary qHTS for Zika virus inhibitors (AID 1347158). Note: top concentration of the series differs between compounds. As to conditions: Vero cells, ZIKV-mCherry infection imaging, 48-72 h; series mostly up to 49.2 µM. The method, boiled down:
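Vero cells, 5,000/well, plated overnight at 37 °C, then compound added and infected with recombinant ZIKV-mCherry at MOI 1 for 48-72 h. PFA-fixed, Hoechst nuclear stain, high-content imaging; cells with mCherry intensity above 450 RFU scored infected, reported as percent infection.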

Assay [2] can be described thus: Confirmatory screen NINDS Rhodamine qHTS for Zika virus inhibitors (AID 1347161). Note: potency is the fitted concentration of half-maximal effect; nearly all actives have a fitted effect of over 60% in size. As to conditions: purified enzyme assay, Rhodamine110 substrate fluorescence, 15 min; series mostly up to 22.2 µM. The method, boiled down: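 Rhodamine110-peptide cleavage (1.5 µM substrate) by 25 nM linked NS2B-NS3 enzyme at pH 8.0 (Tris, Tween 20), after 15 min RT preincubation with compounds; 15-min fluorescence change normalized to controls and Hill-fitted.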
For orientation: Quantitative high-throughput screening tests each substance at several concentrations.

Assay [3] concerns Zika virus NS2B-NS3 protease (linked). Description: 384 well plate NINDS AMC confirmatory qHTS for Zika virus inhibitors (AID 1347163).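 Note: linked protease at 5 30 or 60 nM final depending on run; fluorescence of AMC released from Ac-VKTGKR-AMC peptide cleaved by the protease; top concentration of the series differs between compounds; nearly all actives have a fitted effect of over 50% in size.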 As to conditions: Recombinant NS2B-NS3 protease, Ac-VKTGKR-AMC fluorescence; series mostly up to 100 µM. The method in brief:
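Linked protease 5/30/60 nM final; cpds up to 1 mM final, ~15 min preinc. Substrate Ac-VKTGKR-AMC 30 microM final. RT, dark, 25 min; FI ex 355/em 460; normalized to no-enzyme/no-inhibitor ctrls.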

The test system of assay [4] is Zika virus NS2B-NS3 protease (linked construct). The assay is described as follows: 384 well plate NINDS Rhodamine confirmatory qHTS for Zika virus inhibitors (AID 1347164). Note: potency is the fitted concentration of half-maximal effect; nearly all actives have a fitted effect of over 65% in size. As to conditions: rhodamine-110 peptide substrate fluorescence. The method in brief:
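Cleavage of Ac-LKRR-Rhodamine 110 (10 microM final) by linked protease (final 5, 30 or 60 nM) was followed as fluorescence at 485/538 nm after 25 min, room temperature, dark. Compounds preincubated ~15 min.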

Assay [5] can be described thus: Vero cells viability qHTS for Zika virus inhibitors (AID 1347167). The note with it: cytotoxicity counter-screen (Zika); series mostly up to 45.9 µM. The method, boiled down: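 Compounds were tested in concentration series on cells grown in DMEM containing 4% FBS. After 24 to 48 hours, cellular ATP was measured by luminescence with CellTiter Glo.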

Turning to `CCOC(=O)Cn1cccc1-c1nc(-c2ccc(OC)cc2)c(-c2ccc(OC)cc2)s1`, the compound was classed as inactive in assay [1] and in assay [5]. Also, the Potency in assay [2] was 11.1 µM (active); in assay [4], 0.398 µM (active). The Potency entry in assay [3] was “inactive”.
